From the supplement of paper PMC7695840
Counter-ions that a name gives are not always drawn.

How the values were obtained:
[1] = tested on: Staphylococcus aureus MW2 delta-mecA (mecA-); assay: normalized GFP fluorescence (growth of mecA- strain) (fraction of control range); higher = more growth of mecA- strain; settings: compound concentration: 150 uM; cefoxitin: subinhibitory; fluorescent label: GFP
Summary of the method: (§1)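 S. aureus MW2 cells, pre-induced, were used as a 1:1 mix of a DsRed strain carrying the gene and a GFP strain lacking it, in LB with a subinhibitory antibiotic dose set each day. At 5 µL/well they were placed onto 150 μM compound (1.5% DMSO) in 1536-well plates, one replicate, and kept unshaken for 20 h at 37 °C, 90% humidity. After DsRed (540/590) and GFP (485/520) reads scaled per plate to single-strain control medians, plates with high untreated ratios and rows with DsRed/GFP >10 were excluded.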

[2] = tested on: Staphylococcus aureus MW2 (mecA+); assay: normalized DsRed fluorescence (growth of mecA+ strain) (fraction of control range); higher = more growth of mecA+ strain; settings: compound concentration: 150 uM; cefoxitin: subinhibitory; fluorescent label: DsRed
Summary of the method: as §1

| SMILES | normalized GFP fluorescence [1] | normalized DsRed fluorescence [2] |
| --- | --- | --- |
| OC(Cn1cncn1)(Cn1cncn1)c1ccc(F)cc1F | 0.417 | 0.746 |
| CC(C)OC(=O)OCOP(=O)(CO[C@H](C)Cn1cnc2c(N)ncnc21)OCOC(=O)OC(C)C [Tenofovir Disoproxil Fumarate] | 0.238 | 0.514 |
| O=NN(CCCl)C(=O)NCCCl | 0.549 | 0.898 |
| O=C(/C=C/c1cccc(S(=O)(=O)Nc2ccccc2)c1)NO [Belinostat (PXD101)] | 0.364 | 1.16 |
| O.O.O.O.O=C([O-])CC(O)(CC(=O)[O-])C(=O)[O-].[Li+].[Li+].[Li+] | 0.18 | 1.09 |
| Nc1nc(Cl)nc2c1ncn2[C@H]1C[C@H](O)[C@@H](CO)O1 [Cladribine] | 0.546 | 0.824 |
| Cc1ccc(S(=O)(=O)NC(=O)NN2CCCCCC2)cc1 | 0.372 | 0.655 |
| C[N+](C)(C)CCO.[Cl-] | 0.657 | 0.615 |
| CC[N+](CC)(CC)CCOc1cccc(OCC[N+](CC)(CC)CC)c1OCC[N+](CC)(CC)CC | 0.163 | 0.336 |
| CCc1cccc2c3c([nH]c12)C(CC)(CC(=O)O)OCC3 (stereo not drawn) | 0.0954 | 0.562 |
| Nc1ccn(C[C@@H](CO)OCP(=O)(O)O)c(=O)n1 [Cidofovir (Vistide)] | 0.408 | 0.568 |
| Cc1cccc(N(C)C(=S)Oc2ccc3ccccc3c2)c1 | 0.561 | 0.911 |
| C[C@@H]1C[C@H]2[C@@H]3CCC4=CC(=O)C=C[C@]4(C)[C@@]3(Cl)[C@@H](O)C[C@]2(C)[C@@]1(OC(=O)c1ccco1)C(=O)CCl | 0.456 | 1.18 |
| O=C(O)c1ccccc1C(=O)Nc1ccc(S(=O)(=O)Nc2nccs2)cc1 | 0.538 | 0.763 |
